In PMC7862700, “An all-to-all approach to the identification of sequence-specific readers for epigenetic DNA modifications on cytosine”:

Legend:
Assay in all cases: DAPPL (digital affinity profiling via proximity ligation, sequencing); 10 mM Tris-HCl pH 7.5, 50 mM NaCl, 1 mM DTT, 4% glycerol, room temperature, 30 min; GST-TFs on glutathione beads, 16-mer random dsDNA library, 0.1% formaldehyde crosslink after washing; high values mean tight binding
Conditions in all cases: protein: recombinant; tags: N-terminal GST; dsDNA, one strand shown
ERF = target: T1, ERF (Homo sapiens, UniProt P50548 1-548)
T1 sequence: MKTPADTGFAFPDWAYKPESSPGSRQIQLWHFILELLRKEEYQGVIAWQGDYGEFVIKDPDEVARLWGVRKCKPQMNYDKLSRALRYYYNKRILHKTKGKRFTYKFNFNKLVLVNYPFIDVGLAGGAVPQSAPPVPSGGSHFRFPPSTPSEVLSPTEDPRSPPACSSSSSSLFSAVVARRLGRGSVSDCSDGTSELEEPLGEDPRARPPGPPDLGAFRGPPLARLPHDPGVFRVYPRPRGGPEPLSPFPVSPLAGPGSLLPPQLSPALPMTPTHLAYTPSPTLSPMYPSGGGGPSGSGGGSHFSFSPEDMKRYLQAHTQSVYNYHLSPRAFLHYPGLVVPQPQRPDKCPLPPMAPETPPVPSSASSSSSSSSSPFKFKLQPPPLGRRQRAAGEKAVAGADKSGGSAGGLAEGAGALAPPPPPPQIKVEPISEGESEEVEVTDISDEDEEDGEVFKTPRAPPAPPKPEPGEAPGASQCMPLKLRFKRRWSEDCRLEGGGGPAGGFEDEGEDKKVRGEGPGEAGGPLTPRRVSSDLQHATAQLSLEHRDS
Outline: (§1)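 Pools of DNA-barcoded human transcription factors, expressed in yeast as GST fusions on glutathione beads and combined with a tag-only sample, were incubated with 200 nmole of a 16-mer random double-stranded DNA library. Incubation took 30 min at room temperature in Tris/NaCl/DTT/glycerol buffer and was followed by washing, 0.1% formaldehyde crosslinking, proximity ligation (BsaI/T4 ligase, 1 h, 37 °C), PCR amplification and sequencing on an Illumina NextSeq500. Binding signal is the ratio of a hexamer's read frequency for a factor to its frequency for the tag-only sample.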

ETV3L = target: T2, ETV3L (Homo sapiens, UniProt Q6ZN32 1-361)
T2 sequence: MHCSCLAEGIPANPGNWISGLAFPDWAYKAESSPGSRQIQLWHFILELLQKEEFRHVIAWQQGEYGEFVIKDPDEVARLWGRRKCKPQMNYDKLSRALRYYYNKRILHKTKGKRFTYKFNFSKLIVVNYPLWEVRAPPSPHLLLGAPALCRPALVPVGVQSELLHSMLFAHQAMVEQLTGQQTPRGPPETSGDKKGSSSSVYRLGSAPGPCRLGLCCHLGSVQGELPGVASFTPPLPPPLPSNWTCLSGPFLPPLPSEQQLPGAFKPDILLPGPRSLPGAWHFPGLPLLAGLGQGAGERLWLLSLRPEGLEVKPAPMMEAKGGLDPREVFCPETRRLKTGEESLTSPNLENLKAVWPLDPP
Outline: as §1

ETS2 = target: T3, ETS2 (Homo sapiens, UniProt P15036 1-469)
T3 sequence: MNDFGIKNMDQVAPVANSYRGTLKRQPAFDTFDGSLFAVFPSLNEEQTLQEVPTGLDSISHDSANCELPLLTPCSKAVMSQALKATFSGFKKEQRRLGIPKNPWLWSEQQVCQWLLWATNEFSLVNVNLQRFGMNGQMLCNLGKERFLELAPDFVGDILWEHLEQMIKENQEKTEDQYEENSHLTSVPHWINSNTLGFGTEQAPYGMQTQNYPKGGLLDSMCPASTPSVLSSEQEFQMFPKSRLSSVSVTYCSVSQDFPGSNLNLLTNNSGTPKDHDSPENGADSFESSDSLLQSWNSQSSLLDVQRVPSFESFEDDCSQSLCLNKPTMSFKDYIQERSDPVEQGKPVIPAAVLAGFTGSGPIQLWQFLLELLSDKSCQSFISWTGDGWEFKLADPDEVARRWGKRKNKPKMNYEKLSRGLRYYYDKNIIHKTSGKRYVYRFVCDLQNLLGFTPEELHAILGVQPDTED
Outline: as §1

SPDEF = target: T4, SPDEF (Homo sapiens, UniProt O95238 1-335)
T4 sequence: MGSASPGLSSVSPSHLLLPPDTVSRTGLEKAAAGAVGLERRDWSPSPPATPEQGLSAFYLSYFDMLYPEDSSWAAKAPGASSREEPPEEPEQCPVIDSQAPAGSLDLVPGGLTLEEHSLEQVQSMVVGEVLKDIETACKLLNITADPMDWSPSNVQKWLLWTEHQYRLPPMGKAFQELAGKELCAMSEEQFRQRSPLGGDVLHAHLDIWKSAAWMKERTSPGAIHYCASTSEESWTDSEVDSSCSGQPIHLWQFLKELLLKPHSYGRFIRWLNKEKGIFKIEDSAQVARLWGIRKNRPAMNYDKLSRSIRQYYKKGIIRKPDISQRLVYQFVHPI
Outline: as §1

ETV7 = target: T5, ETV7 (Homo sapiens, UniProt Q9Y603 1-341)
T5 sequence: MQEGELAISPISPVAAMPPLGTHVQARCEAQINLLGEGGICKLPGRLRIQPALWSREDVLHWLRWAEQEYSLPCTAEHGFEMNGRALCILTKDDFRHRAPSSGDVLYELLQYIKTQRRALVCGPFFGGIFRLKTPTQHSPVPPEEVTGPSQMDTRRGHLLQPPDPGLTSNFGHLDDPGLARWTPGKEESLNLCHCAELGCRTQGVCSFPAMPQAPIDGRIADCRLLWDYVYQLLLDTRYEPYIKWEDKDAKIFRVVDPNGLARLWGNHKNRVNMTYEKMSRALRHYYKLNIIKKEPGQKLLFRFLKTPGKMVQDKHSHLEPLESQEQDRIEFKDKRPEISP
Outline: as §1

ELF5 = target: T6, ELF5 (Homo sapiens, UniProt Q9UKW6-2 1-255)
T6 sequence: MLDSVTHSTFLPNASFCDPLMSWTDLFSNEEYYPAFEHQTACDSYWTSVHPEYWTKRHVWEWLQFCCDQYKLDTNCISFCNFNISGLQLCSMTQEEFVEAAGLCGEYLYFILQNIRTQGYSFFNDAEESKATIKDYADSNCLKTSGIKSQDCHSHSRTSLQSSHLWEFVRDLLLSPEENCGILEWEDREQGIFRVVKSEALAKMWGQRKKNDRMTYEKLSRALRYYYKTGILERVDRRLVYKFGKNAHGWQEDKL
Outline: as §1

ETV3 = target: T7, ETV3 (Homo sapiens, UniProt P41162-2 1-143)
T7 sequence: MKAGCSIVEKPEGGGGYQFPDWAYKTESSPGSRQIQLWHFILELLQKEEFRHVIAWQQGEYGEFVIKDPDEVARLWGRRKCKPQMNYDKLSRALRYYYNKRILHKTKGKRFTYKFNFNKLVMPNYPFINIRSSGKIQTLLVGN
Outline: as §1

ETV6 = ETV6 (Homo sapiens, UniProt P41212 1-452)
Outline: as §1

Sequence of ETV6 (P41212 whole entry): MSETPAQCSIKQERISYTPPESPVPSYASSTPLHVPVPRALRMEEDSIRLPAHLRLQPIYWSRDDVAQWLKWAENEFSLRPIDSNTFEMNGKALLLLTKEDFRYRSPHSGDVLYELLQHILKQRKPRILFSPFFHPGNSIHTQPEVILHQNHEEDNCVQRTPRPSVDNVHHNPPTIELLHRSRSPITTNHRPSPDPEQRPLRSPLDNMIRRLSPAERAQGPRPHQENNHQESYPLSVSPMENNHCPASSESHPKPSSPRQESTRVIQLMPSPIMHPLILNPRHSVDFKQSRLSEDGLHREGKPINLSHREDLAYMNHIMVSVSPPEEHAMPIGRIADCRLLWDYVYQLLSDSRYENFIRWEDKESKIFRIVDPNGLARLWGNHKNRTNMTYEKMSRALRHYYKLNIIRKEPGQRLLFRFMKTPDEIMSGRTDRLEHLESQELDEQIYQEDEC

Row | Sequence | binding signal (ERF) | binding signal (ETV3L) | binding signal (ETS2) | binding signal (SPDEF) | binding signal (ETV7) | binding signal (ELF5) | binding signal (ETV3) | binding signal (ETV6)
1 | AAGTGC | 1.22 fold enrichment (6-mer frequency, TF over GST control) | 1.2 fold enrichment (6-mer frequency, TF over GST control) | 1.23 fold enrichment (6-mer frequency, TF over GST control) | 1.26 fold enrichment (6-mer frequency, TF over GST control) | 1.32 fold enrichment (6-mer frequency, TF over GST control) | 1.29 fold enrichment (6-mer frequency, TF over GST control) | 1.39 fold enrichment (6-mer frequency, TF over GST control) | 1.36 fold enrichment (6-mer frequency, TF over GST control)
2 | TATATG | 1.48 fold enrichment (6-mer frequency, TF over GST control) | 1.35 fold enrichment (6-mer frequency, TF over GST control) | 1.38 fold enrichment (6-mer frequency, TF over GST control) | 1.29 fold enrichment (6-mer frequency, TF over GST control) | 1.29 fold enrichment (6-mer frequency, TF over GST control) | 1.39 fold enrichment (6-mer frequency, TF over GST control) | 1.41 fold enrichment (6-mer frequency, TF over GST control) | 1.34 fold enrichment (6-mer frequency, TF over GST control)
3 | CCGTAC | 1.39 fold enrichment (6-mer frequency, TF over GST control) | 1.25 fold enrichment (6-mer frequency, TF over GST control) | 1.32 fold enrichment (6-mer frequency, TF over GST control) | 1.41 fold enrichment (6-mer frequency, TF over GST control) | 1.32 fold enrichment (6-mer frequency, TF over GST control) | 1.46 fold enrichment (6-mer frequency, TF over GST control) | 1.36 fold enrichment (6-mer frequency, TF over GST control) | 1.33 fold enrichment (6-mer frequency, TF over GST control)
4 | GTGCTC | 1.28 fold enrichment (6-mer frequency, TF over GST control) | 1.19 fold enrichment (6-mer frequency, TF over GST control) | 1.26 fold enrichment (6-mer frequency, TF over GST control) | 1.05 fold enrichment (6-mer frequency, TF over GST control) | 1.25 fold enrichment (6-mer frequency, TF over GST control) | 1.22 fold enrichment (6-mer frequency, TF over GST control) | 1.25 fold enrichment (6-mer frequency, TF over GST control) | 1.32 fold enrichment (6-mer frequency, TF over GST control)
5 | TGCCGC | 1.32 fold enrichment (6-mer frequency, TF over GST control) | 1.22 fold enrichment (6-mer frequency, TF over GST control) | 1.33 fold enrichment (6-mer frequency, TF over GST control) | 1.15 fold enrichment (6-mer frequency, TF over GST control) | 1.22 fold enrichment (6-mer frequency, TF over GST control) | 1.22 fold enrichment (6-mer frequency, TF over GST control) | 1.36 fold enrichment (6-mer frequency, TF over GST control) | 1.27 fold enrichment (6-mer frequency, TF over GST control)
6 | CCACGA | 1.04 fold enrichment (6-mer frequency, TF over GST control) | 1.09 fold enrichment (6-mer frequency, TF over GST control) | 1.08 fold enrichment (6-mer frequency, TF over GST control) | 1.03 fold enrichment (6-mer frequency, TF over GST control) | 1.17 fold enrichment (6-mer frequency, TF over GST control) | 1.01 fold enrichment (6-mer frequency, TF over GST control) | 1.02 fold enrichment (6-mer frequency, TF over GST control) | 1.01 fold enrichment (6-mer frequency, TF over GST control)
7 | TGTATA | 1.24 fold enrichment (6-mer frequency, TF over GST control) | 1.11 fold enrichment (6-mer frequency, TF over GST control) | 1.1 fold enrichment (6-mer frequency, TF over GST control) | 1.24 fold enrichment (6-mer frequency, TF over GST control) | 1.09 fold enrichment (6-mer frequency, TF over GST control) | 1.11 fold enrichment (6-mer frequency, TF over GST control) | 1.04 fold enrichment (6-mer frequency, TF over GST control) | 1.04 fold enrichment (6-mer frequency, TF over GST control)
8 | ACTCAC | 1.25 fold enrichment (6-mer frequency, TF over GST control) | 1.16 fold enrichment (6-mer frequency, TF over GST control) | 1.28 fold enrichment (6-mer frequency, TF over GST control) | 1.22 fold enrichment (6-mer frequency, TF over GST control) | 1.2 fold enrichment (6-mer frequency, TF over GST control) | 1.21 fold enrichment (6-mer frequency, TF over GST control) | 1.15 fold enrichment (6-mer frequency, TF over GST control) | 1.22 fold enrichment (6-mer frequency, TF over GST control)
9 | ACGTAC | 1.16 fold enrichment (6-mer frequency, TF over GST control) | 1.12 fold enrichment (6-mer frequency, TF over GST control) | 1.19 fold enrichment (6-mer frequency, TF over GST control) | 1.13 fold enrichment (6-mer frequency, TF over GST control) | 1.24 fold enrichment (6-mer frequency, TF over GST control) | 1.15 fold enrichment (6-mer frequency, TF over GST control) | 1.12 fold enrichment (6-mer frequency, TF over GST control) | 1.25 fold enrichment (6-mer frequency, TF over GST control)
10 | GATGTC | 1.29 fold enrichment (6-mer frequency, TF over GST control) | 1.31 fold enrichment (6-mer frequency, TF over GST control) | 1.33 fold enrichment (6-mer frequency, TF over GST control) | 1.53 fold enrichment (6-mer frequency, TF over GST control) | 1.27 fold enrichment (6-mer frequency, TF over GST control) | 1.42 fold enrichment (6-mer frequency, TF over GST control) | 1.32 fold enrichment (6-mer frequency, TF over GST control) | 1.21 fold enrichment (6-mer frequency, TF over GST control)
11 | CGACGC | 1.17 fold enrichment (6-mer frequency, TF over GST control) | 1.08 fold enrichment (6-mer frequency, TF over GST control) | 1.16 fold enrichment (6-mer frequency, TF over GST control) | 1.04 fold enrichment (6-mer frequency, TF over GST control) | 1.05 fold enrichment (6-mer frequency, TF over GST control) | 1.05 fold enrichment (6-mer frequency, TF over GST control) | 1 fold enrichment (6-mer frequency, TF over GST control) | 1.09 fold enrichment (6-mer frequency, TF over GST control)
12 | AACGTC | 1.01 fold enrichment (6-mer frequency, TF over GST control) | 1.03 fold enrichment (6-mer frequency, TF over GST control) | 1.14 fold enrichment (6-mer frequency, TF over GST control) | 1.11 fold enrichment (6-mer frequency, TF over GST control) | 1.11 fold enrichment (6-mer frequency, TF over GST control) | 1.1 fold enrichment (6-mer frequency, TF over GST control) | 1.07 fold enrichment (6-mer frequency, TF over GST control) | 1.05 fold enrichment (6-mer frequency, TF over GST control)
